# From the supplement of paper PMC6658780
# Structures can show the parent of a compound that is named as a salt. ± gives the standard deviation of the averaged measurements.
# Test system: Escherichia coli ATCC BAA-2469
# Assay: percent growth inhibition of drug alone vs DMSO control; higher = more growth inhibition
# Conditions: antibiotic (0.125x MIC): none (0.1% DMSO); 7 µM
# Procedure: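 Prestwick drugs tested at 20 uM and 7 uM with an antibiotic at 0.125x MIC (16 mg/L when MIC >128 mg/L) against E. coli ATCC BAA-2469 (NDM-1) in CAMHB, 384-well plates, duplicate runs. Percent growth inhibition was computed from OD600 (24 h minus 0 h) relative to DMSO wells. Drug + DMSO-only wells are also given. […]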
row,Compound,percent growth inhibition of drug alone
1,O=C1c2c(O)ccc(O)c2C(=O)c2c(NCCNCCO)ccc(NCCNCCO)c21 [Mitoxantrone dihydrochloride],7.78 ± 5.1%
2,Cc1c(N(C)C)c(=O)n(-c2ccccc2)n1C [Amidopyrine],0.00227 ± 1.1%
3,COc1cc(NS(=O)(=O)c2ccc(N)cc2)nc(OC)n1 [Sulfadimethoxine],-0.418 ± 1.2%
4,CCCOc1ccc2[nH]c(NC(=O)OC)nc2c1 [Oxibendazol],0.775 ± 0.31%
5,CO/N=C(\C(=O)N[C@@H]1C(=O)N2C(C(=O)O)=C(COC(N)=O)CS[C@H]12)c1ccco1 [Cefuroxime sodium salt],-0.846 ± 2.2%
6,Cc1c(OCC(F)(F)F)ccnc1C[S+]([O-])c1nc2ccccc2[nH]1 (stereo unspecified) [Lansoprazole],2.04 ± 3.3%
7,Cc1cc(N)c2ccccc2[n+]1CCCCCCCCCC[n+]1c(C)cc(N)c2ccccc21 [Dequalinium dichloride],2.01 ± 0.53%
8,CC1CS(=O)(=O)CCN1/N=C/c1ccc([N+](=O)[O-])o1 (stereo unspecified) [Nifurtimox],1.01 ± 1.2%
9,NS(=O)(=O)c1cc2c(cc1C(F)(F)F)NC(Cc1ccccc1)NS2(=O)=O (stereo unspecified) [Bendroflumethiazide],-1.67 ± 1.1%
10,O=c1[nH]c(=O)n([C@H]2C[C@H](O)[C@@H](CO)O2)cc1C(F)(F)F [Trifluridine],4.84 ± 4.7%
11,COc1ccccc1OCC(O)CO (stereo unspecified) [Guaifenesin],-0.628 ± 1.6%
12,O=C(O)CN(CCN(CC(=O)O)CC(=O)O)CCN(CC(=O)O)CC(=O)O [Pentetic acid],0.0597 ± 2.1%
13,CCOC(=O)c1ccc(OC(=O)CCCCCNC(=N)N)cc1 [Gabexate mesilate],3.5 ± 6.5%
14,CCCNC(C)(C)COC(=O)c1ccccc1 [Meprylcaine hydrochloride],0.029 ± 2.2%
15,Cn1c(=O)c2c(ncn2C)n(C)c1=O [Caffeine],1.12 ± 0.78%
16,OCCN1CCN(CCCN2c3ccccc3Sc3ccc(C(F)(F)F)cc32)CC1 [Fluphenazine dihydrochloride],1.91 ± 1.5%
17,Nc1nc(O)c2ncn(CCC(CO)CO)c2n1 [Penciclovir],1.39 ± 3.5%
18,CCCCCCCCCCCCCCCC[N+](C)(C)CCN(Cc1ccc(OC)cc1)c1ncccn1 [Thonzonium bromide],3.7 ± 4.2%
19,CC(=O)OC[C@H]1O[C@@H]([S-])[C@H](OC(C)=O)[C@@H](OC(C)=O)[C@@H]1OC(C)=O.CCP(CC)CC.[Au+] [Auranofin],5.6 ± 2.6%
20,COc1ccc2c(c1)c(CC(=O)OCC(=O)O)c(C)n2C(=O)c1ccc(Cl)cc1 [Acemetacin],2.19 ± 1%
21,C[C@H]1[C@H](NC(=O)/C(=N\OC(C)(C)C(=O)O)c2csc(N)n2)C(=O)N1S(=O)(=O)O [Aztreonam],13.2 ± 14%
22,C#C[C@]1(O)CC[C@H]2[C@@H]3CCC4=C(CCC(=O)C4)[C@H]3CC[C@@]21C [Norethynodrel],0.455 ± 0.56%

# Same assay, conditions: antibiotic (0.125x MIC): none (0.1% DMSO); 20 µM
row,Compound,percent growth inhibition of drug alone
1,Cc1c(N(C)C)c(=O)n(-c2ccccc2)n1C [Amidopyrine],-1.02 ± 2.5%
2,COc1cc(NS(=O)(=O)c2ccc(N)cc2)nc(OC)n1 [Sulfadimethoxine],-0.552 ± 0.63%
3,CCCOc1ccc2[nH]c(NC(=O)OC)nc2c1 [Oxibendazol],2.44 ± 0.18%
4,CO/N=C(\C(=O)N[C@@H]1C(=O)N2C(C(=O)O)=C(COC(N)=O)CS[C@H]12)c1ccco1 [Cefuroxime sodium salt],-0.542 ± 0.39%
5,Cc1c(OCC(F)(F)F)ccnc1C[S+]([O-])c1nc2ccccc2[nH]1 (stereo unspecified) [Lansoprazole],4.77 ± 4.3%
6,Cc1cc(N)c2ccccc2[n+]1CCCCCCCCCC[n+]1c(C)cc(N)c2ccccc21 [Dequalinium dichloride],12.5 ± 11%
7,CC1CS(=O)(=O)CCN1/N=C/c1ccc([N+](=O)[O-])o1 (stereo unspecified) [Nifurtimox],1.15 ± 4.3%
8,NS(=O)(=O)c1cc2c(cc1C(F)(F)F)NC(Cc1ccccc1)NS2(=O)=O (stereo unspecified) [Bendroflumethiazide],-1.13 ± 2.1%
9,O=c1[nH]c(=O)n([C@H]2C[C@H](O)[C@@H](CO)O2)cc1C(F)(F)F [Trifluridine],11.3 ± 6.5%
10,COc1ccccc1OCC(O)CO (stereo unspecified) [Guaifenesin],-0.463 ± 1.9%
11,O=C(O)CN(CCN(CC(=O)O)CC(=O)O)CCN(CC(=O)O)CC(=O)O [Pentetic acid],0.251 ± 0.41%
12,CCOC(=O)c1ccc(OC(=O)CCCCCNC(=N)N)cc1 [Gabexate mesilate],0.291 ± 0.37%
13,CCCNC(C)(C)COC(=O)c1ccccc1 [Meprylcaine hydrochloride],-0.823 ± 0.32%
14,Cn1c(=O)c2c(ncn2C)n(C)c1=O [Caffeine],-1.35 ± 0.22%
15,OCCN1CCN(CCCN2c3ccccc3Sc3ccc(C(F)(F)F)cc32)CC1 [Fluphenazine dihydrochloride],3.64 ± 1.5%
16,Nc1nc(O)c2ncn(CCC(CO)CO)c2n1 [Penciclovir],-1.4 ± 2.5%
17,CC(=O)OC[C@H]1O[C@@H]([S-])[C@H](OC(C)=O)[C@@H](OC(C)=O)[C@@H]1OC(C)=O.CCP(CC)CC.[Au+] [Auranofin],20.1 ± 20%
18,COc1ccc2c(c1)c(CC(=O)OCC(=O)O)c(C)n2C(=O)c1ccc(Cl)cc1 [Acemetacin],1.2 ± 0.59%
19,C#C[C@]1(O)CC[C@H]2[C@@H]3CCC4=C(CCC(=O)C4)[C@H]3CC[C@@]21C [Norethynodrel],5.02 ± 3.1%
